Drawing on PubChem BioAssay, this text covers composite z-score, composite Z-score and z-score for 5 molecules.

One assay has as its target Albumin (Bos taurus) (UniProt P02769). Put plainly: bovine serum albumin binders on microarray, profiling panel, artefact control for SMM control protein annotation, biochemical, small-molecule microarray, Alexa647 label, 635/667 nm fluorescence (AID 1118).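 Also: score merges 667 nm emission intensity and signal-to-noise per printed compound spot.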 The conditions noted are these: BSA-A647 binding, fluorescence 635 nm, higher = more signal.
The nature of assay [1]: small-molecule microarray binders of probe aXIP, primary screen, biochemical, NeuroSMM set, 635/667 nm fluorescence (AID 1119).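 Also: probe is the protein aXip251-270 applied at 1 µg/mL to compound-printed slides; binding of probe to printed compounds measured as 667 nm fluorescence plus signal to noise.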 The conditions noted are these: higher = more signal, called active from +8 up or from −8 down.
The nature of assay [2]: small-molecule binders of probe aNOTCH3, primary screen, biochemical, small-molecule microarray, 635/667 nm fluorescence (AID 1120).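 Also: probe is a biotin-tagged antibody raised against NOTCH3 rather than NOTCH3 protein; score merges spot fluorescence near 667 nm with spot signal to noise.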 The conditions noted are these: higher = more signal.
The nature of assay [3]: small-molecule binders of probe aNOTCH2, primary screen, biochemical, small-molecule microarray, 635/667 nm fluorescence (AID 1121).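 Also: score merges feature fluorescence read at 667 nm with its signal to noise.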 As to conditions: higher = more signal.
The target in assay [4] is Carbonic anhydrase 2 (Homo sapiens) (UniProt P00918). Put plainly: CAII small-molecule binders, profiling panel, biochemical, small-molecule microarray, Alexa647-labelled CAII (AID 1122). As to conditions: CAII-A647 binding fluorescence, higher = more signal.
The nature of assay [5]: COS7 lysate on small-molecule microarray, probe aHis, 635 nm (AID 1123).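 Also: z-score combines 667nm fluorescence intensity with signal-to-noise per printed compound spot.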 As to conditions: COS7 cell lysate, fluorescence, higher = more signal.
The nature of assay [6]: compound binding in COS7 lysate, probe aLAP1, primary screen, cell lysate, small-molecule microarray (AID 1124).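 Also: lysate comes from COS7 cells expressing LAP1 and is applied at 0.3 µg/mL; score merges spot fluorescence near 667 nm with signal-to-noise over triplicate slides.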 As to conditions: probe aLAP1, fluorescence, higher = more signal.
Another assay has as its system Sam68 (KHDRBS1). In words: Sam68 small-molecule binders, primary screen, biochemical, small-molecule microarray, 635 nm fluorescence (AID 1125).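 Also: score merges 667 nm channel intensity with signal to noise over triplicate slides.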 As to conditions: small-molecule microarray binding, higher = more signal.
For assay [7], the system named is Chordin-like protein 2 (CHRDL2). In words: CHRDL2 small-molecule binders, primary screen, biochemical, small-molecule microarray, 635 nm fluorescence (AID 1126).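 Also: printed compound slides probed with Chrdl2 protein at 4 µg/mL for 1 h at 4 C; score merges 667 nm emission intensity with signal to noise over three replicate slides.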 The conditions noted are these: small-molecule microarray binding, fluorescence 635 nm; higher = more signal.
In assay [8] the target is Concanavalin-A (Canavalia ensiformis) (UniProt P02866). In words: ConA small-molecule binders, primary screen, artefact control for SMM control protein annotation, biochemical, small-molecule microarray, Alexa647 label, 635 nm (AID 1127).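 Also: z combines 667 nm emission intensity with signal-to-noise across three replicate slides.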 The conditions noted are these: ConA-A647 binding fluorescence, higher = more signal.
Sequence of Concanavalin-A (Canavalia ensiformis) (P02866 whole entry, looked up): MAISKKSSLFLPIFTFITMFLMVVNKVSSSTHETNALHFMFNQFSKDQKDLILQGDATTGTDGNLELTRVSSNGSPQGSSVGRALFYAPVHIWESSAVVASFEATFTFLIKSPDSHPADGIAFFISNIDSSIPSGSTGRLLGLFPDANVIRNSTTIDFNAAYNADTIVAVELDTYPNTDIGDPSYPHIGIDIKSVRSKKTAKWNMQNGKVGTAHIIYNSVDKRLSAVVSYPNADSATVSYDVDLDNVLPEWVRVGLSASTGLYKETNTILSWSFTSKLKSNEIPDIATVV
Assay [9] is described as follows: anti-His antibody binders, primary screen, artefact control for SMM control protein annotation, biochemical, small-molecule microarray, 635 nm fluorescence (AID 1128).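 Also: score merges feature fluorescence with signal-to-noise for each printed compound spot.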 The conditions noted are these: anti-His Alexa647 antibody binding, higher = more signal.
The subject of assay [10] is Human papillomavirus type 1a E7 protein (residues 1-88). In words: HPV1a E7 small-molecule binders, primary screen, biochemical, small-molecule microarray, residues 1-88, 635 nm (AID 1129). The conditions noted are these: small-molecule microarray binding, fluorescence 635 nm; higher = more signal.
Assay [11] has as its target Focal adhesion kinase 1 (Homo sapiens) (UniProt Q05397). Put plainly: small-molecule microarray binders of FAK, primary screen, biochemical, 635/667 nm fluorescence, BSA, DTT (AID 1130).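 Also: composite of spot emission at 667 nm and signal to noise over triplicate slides.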 The conditions noted are these: PTK2 binding, 635 nm fluorescence, higher = more signal.
Assay [12] has as its system Fibrinogen (Alexa647-labelled). Put plainly: fibrinogen binders on compound microarrays, profiling panel, artefact control for SMM control-protein annotation, biochemical, small-molecule microarray, 635/667 nm fluorescence (AID 1131).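 Also: z-score merges 667 nm fluorescence with per-spot signal-to-noise over triplicate slides.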 The conditions noted are these: fibrinogen-A647 binding fluorescence, higher = more signal.
Assay [13] addresses Follistatin (Homo sapiens) (UniProt P19883). Put plainly: follistatin binders on small-molecule microarrays, primary screen, biochemical, small-molecule microarray, 635/667 nm fluorescence (AID 1132). The conditions noted are these: FST binding, 635 nm fluorescence, higher = more signal.
For assay [14], the target named is Fibroblast growth factor 2 (Homo sapiens) (UniProt P09038). Put plainly: FGF2 binders on small-molecule microarrays, primary screen, biochemical, small-molecule microarray, 635/667 nm fluorescence (AID 1133). The conditions noted are these: small-molecule microarray binding, FGF2, fluorescence 635/667; higher = more signal.
Sequence of Fibroblast growth factor 2 (Homo sapiens) (P09038 whole entry, looked up): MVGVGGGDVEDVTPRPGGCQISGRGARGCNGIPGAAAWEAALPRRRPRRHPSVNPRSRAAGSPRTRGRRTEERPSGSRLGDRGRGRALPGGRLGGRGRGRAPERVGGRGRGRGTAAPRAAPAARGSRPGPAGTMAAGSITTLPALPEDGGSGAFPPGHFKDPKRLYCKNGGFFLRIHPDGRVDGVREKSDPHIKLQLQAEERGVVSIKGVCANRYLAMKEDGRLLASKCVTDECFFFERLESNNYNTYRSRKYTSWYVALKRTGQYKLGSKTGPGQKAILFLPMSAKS
The nature of assay [15]: mitochondrial membrane potential change in A549 cells, profiling panel, cell-based, JC-1 fluorescence, basal, 24 h, 100 nL (AID 1138).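 Also: A549 lung adenocarcinoma cells under basal conditions with no added stimulus; test concentration not given here.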 As to conditions: higher = more signal.
The subject of a further assay is Lefty1. Put plainly: Lefty1 binders on small-molecule microarrays, primary screen, biochemical, small-molecule microarray, 635/667 nm fluorescence (AID 1139). As to conditions: small-molecule microarray binding, fluorescence 635/667; higher = more signal.
In assay [16] the test system is wheat germ agglutinin (Triticum aestivum), Alexa647-labelled. Put plainly: wheat germ agglutinin binders on compound microarrays, profiling panel, artefact control for SMM control-protein annotation, biochemical, small-molecule microarray, 635/667 nm fluorescence (AID 1140).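 Also: score merges 667 nm feature emission with signal to noise over triplicate slides.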 The conditions noted are these: WGA-A647 binding, 635 nm fluorescence, higher = more signal.

The target in assay [17] is Luciferin 4-monooxygenase (Photinus pyralis) (UniProt P08659). In words: firefly luciferase enzyme inhibitors, primary screen, biochemical, luminescence, purified enzyme, 2006 set (AID 1141).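 Also: cell-free assay with purified firefly luciferase at 100 ng per well in PBS; test concentration not given here.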 The conditions noted are these: SteadyGlo luminescence, 30 min, higher = more signal, called active from +8 up or from −8 down.
Sequence of Luciferin 4-monooxygenase (Photinus pyralis) (P08659 whole entry, looked up): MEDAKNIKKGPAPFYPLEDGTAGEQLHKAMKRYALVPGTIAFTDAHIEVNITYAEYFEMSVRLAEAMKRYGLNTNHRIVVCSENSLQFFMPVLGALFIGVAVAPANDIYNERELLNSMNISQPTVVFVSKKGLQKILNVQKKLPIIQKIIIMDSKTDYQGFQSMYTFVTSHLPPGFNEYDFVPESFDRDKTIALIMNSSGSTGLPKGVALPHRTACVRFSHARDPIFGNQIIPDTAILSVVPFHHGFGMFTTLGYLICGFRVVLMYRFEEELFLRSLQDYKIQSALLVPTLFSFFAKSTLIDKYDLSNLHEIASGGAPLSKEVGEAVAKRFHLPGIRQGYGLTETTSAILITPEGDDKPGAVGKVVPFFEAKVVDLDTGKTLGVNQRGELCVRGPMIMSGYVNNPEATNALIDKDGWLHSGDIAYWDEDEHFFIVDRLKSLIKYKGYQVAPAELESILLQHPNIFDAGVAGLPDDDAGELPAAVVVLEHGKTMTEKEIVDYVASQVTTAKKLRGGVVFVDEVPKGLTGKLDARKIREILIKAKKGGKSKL

Calls of active or inactive are those of the source.

Sequence of Focal adhesion kinase 1 (Homo sapiens) (Q05397 whole entry, looked up): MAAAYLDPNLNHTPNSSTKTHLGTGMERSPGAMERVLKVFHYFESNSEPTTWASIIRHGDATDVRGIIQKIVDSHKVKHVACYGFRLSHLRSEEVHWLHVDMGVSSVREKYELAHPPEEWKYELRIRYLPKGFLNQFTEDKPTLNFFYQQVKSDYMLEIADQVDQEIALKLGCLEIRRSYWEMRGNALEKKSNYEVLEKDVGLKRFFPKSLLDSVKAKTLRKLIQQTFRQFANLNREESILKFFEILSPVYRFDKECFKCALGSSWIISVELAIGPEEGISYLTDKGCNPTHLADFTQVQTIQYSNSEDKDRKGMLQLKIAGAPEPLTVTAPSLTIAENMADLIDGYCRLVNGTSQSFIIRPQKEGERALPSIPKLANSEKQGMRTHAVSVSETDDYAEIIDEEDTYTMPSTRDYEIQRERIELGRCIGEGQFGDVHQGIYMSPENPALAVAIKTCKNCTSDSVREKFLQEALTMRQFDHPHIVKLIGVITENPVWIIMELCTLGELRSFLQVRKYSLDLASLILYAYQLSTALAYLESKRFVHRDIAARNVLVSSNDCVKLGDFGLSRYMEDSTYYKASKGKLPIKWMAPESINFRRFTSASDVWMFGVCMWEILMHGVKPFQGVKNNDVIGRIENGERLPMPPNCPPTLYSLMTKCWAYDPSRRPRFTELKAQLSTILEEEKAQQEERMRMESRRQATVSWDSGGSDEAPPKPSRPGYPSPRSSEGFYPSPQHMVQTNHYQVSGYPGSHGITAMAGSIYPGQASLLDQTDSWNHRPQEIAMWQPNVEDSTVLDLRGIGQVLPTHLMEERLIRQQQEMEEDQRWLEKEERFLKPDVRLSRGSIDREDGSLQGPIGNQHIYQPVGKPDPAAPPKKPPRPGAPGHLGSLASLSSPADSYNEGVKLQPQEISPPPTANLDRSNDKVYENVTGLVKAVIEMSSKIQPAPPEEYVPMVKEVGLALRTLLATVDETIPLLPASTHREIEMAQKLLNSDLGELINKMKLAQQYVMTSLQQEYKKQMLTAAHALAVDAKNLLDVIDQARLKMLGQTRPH
Sequence of Albumin (Bos taurus) (P02769 whole entry, looked up): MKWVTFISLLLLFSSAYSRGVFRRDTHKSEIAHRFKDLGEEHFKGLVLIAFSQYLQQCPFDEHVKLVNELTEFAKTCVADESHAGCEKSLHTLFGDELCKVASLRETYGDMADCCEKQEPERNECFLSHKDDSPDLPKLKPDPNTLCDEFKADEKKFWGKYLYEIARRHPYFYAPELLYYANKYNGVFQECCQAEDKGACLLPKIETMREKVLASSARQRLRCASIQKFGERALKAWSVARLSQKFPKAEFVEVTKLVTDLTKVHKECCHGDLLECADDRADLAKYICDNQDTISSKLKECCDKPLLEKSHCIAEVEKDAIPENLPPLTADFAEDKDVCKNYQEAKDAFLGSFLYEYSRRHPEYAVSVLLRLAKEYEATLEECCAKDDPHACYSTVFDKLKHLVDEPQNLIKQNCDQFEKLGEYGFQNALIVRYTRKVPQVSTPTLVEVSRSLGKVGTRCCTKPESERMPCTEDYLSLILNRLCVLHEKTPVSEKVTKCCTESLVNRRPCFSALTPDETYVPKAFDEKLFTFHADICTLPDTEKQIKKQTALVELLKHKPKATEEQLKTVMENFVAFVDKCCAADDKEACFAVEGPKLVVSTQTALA
Sequence of Follistatin (Homo sapiens) (P19883 whole entry, looked up): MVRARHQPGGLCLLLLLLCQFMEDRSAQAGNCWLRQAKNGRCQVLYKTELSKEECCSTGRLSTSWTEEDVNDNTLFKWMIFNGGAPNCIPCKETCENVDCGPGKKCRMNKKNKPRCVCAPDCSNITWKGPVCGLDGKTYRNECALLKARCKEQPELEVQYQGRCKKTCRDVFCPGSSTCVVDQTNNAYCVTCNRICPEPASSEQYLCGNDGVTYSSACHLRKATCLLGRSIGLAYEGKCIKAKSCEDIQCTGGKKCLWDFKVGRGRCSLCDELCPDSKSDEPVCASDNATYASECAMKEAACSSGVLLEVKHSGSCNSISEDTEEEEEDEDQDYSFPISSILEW

For `C#CCCCON=C1C[C@@H](O)[C@@H](O)[C@@H]2[C@@H]3C(=O)N(C[C@@H]4CCCO4)C(=O)[C@@H]3CC[C@@H]12`, the composite z-score was 0.211 in the assay with Albumin (Bos taurus); -0.047 in assay [2]; -0.0614 in assay [3]; 0.406 in assay [4]; 0.31 in assay [5]; 0.221 in assay [6]. Further, the composite z-score in the assay on Sam68 (KHDRBS1) was 0.254; in assay [7], 0.264; in [8], 0.842; in assay [9] it was 0.265; in [10], 0.439; in assay [11], -0.14. The composite z-score in assay [12] was found to be 0.527; in [13] it was 0.378; in assay [14], 0.222; with Lefty1 it was 0.554; in assay [16], 0.553. For the same molecule, in assay [1], the composite Z-score was -0.294 (inactive). In addition, the z-score in assay [15] was 0.441; in assay [17], -0.106 (inactive).
For the molecule `C[C@@H](c1ccccc1)N1C(=O)[C@H]2[C@H]3[C@H](O)[C@H](O)CC(=NNC(=O)OCc4ccccc4)[C@@H]3CC[C@H]2C1=O`, the composite z-score with Albumin (Bos taurus) is 0.517; in [2], -0.0647; in assay [3], -0.148; in [4] it was -0.191; in [5], -0.231; in [6], -0.723. Also, the composite z-score is 0.723 in the assay with Sam68 (KHDRBS1); 1.45 in [7]; -0.569 in assay [8]; -0.23 in assay [9]; -1.01 in assay [10]; 0.37 in assay [11]. Moreover, the composite z-score in assay [12] is -0.864; in [13], 1.43; in assay [14], 1.66; in the assay on Lefty1, 1.39; in assay [16] it was -0.212. In addition, in assay [1], the composite Z-score is 0.581 (inactive). Also, the z-score in assay [15] was -0.383; in assay [17], 0.574 (inactive).
As to `CCN1C(=O)[C@H]2[C@H]3[C@H](O)[C@H](O)CC(=NNC(=O)OCc4ccccc4)[C@@H]3CC[C@H]2C1=O`, the composite z-score with Albumin (Bos taurus) is 0.489; in [2], -0.0647; in assay [3], -0.14; in assay [4], -0.289; in [5], 0.917; in assay [6], -0.314. Also, the composite z-score in the assay on Sam68 (KHDRBS1) is -0.327; in assay [7], -0.0079; in assay [8] it was 0.145; in [9], 0.545; in [10], -0.513; in assay [11], -0.116. Moreover, the composite z-score was 0.315 in assay [12]; 0.0633 in [13]; -0.0789 in assay [14]; 0.066 in the assay on Lefty1; 0.128 in [16]. Moreover, in [1], the composite Z-score is -0.45 (inactive). For the same molecule, the z-score in [15] was 0.207; in assay [17], 0.248 (inactive).
With `O=C1C2=CC[C@H]3C(=O)N(Cc4ccccc4)C(=O)[C@H]3[C@H]2[C@H](O)[C@@H]2O[C@H]12`, the composite z-score with Albumin (Bos taurus) was -0.356; in [2], -0.199; in assay [3], -0.167; in [4], 0.0372; in assay [5] it was -0.458; in [6] it was -0.11. Besides, the composite z-score with Sam68 (KHDRBS1) is 0.085; in assay [7], 0.343; in [8], -0.707; in assay [9], 0.198; in assay [10] it was 0.111; in [11], -0.36. In addition, the composite z-score in assay [12] is 0.739; in assay [13], -0.267; in assay [14] it was -0.022; in the assay with Lefty1 it was -0.423; in [16] it was 0.254. Also, the composite Z-score in assay [1] was 0.0144 (inactive). The z-score was -0.447 in assay [15] and -0.174 (inactive) in assay [17].
With `COC(=O)[C@H](C)NC(=O)CCC1CC(OC(=O)NCc2cccc3ccccc23)CC2(CCCC(COC(=O)NCCC(C)C)O2)O1` (stereo not given in full), the composite z-score is 0.168 with Albumin (Bos taurus); -0.095 in assay [2]; -0.124 in assay [3]; 0.24 in [4]; 1.01 in assay [5]; 0.127 in [6]. The composite z-score in the assay on Sam68 (KHDRBS1) is 0.997; in assay [7], 0.229; in assay [8], -0.087; in assay [9], 0.164; in assay [10], 1.18; in assay [11], 0.287. Further, the composite z-score in assay [12] is -1.15; in assay [13], 0.295; in assay [14], 0.803; in the assay on Lefty1, 0.36; in [16] it was 0.268. Besides, the composite Z-score in assay [1] is 0.559 (inactive). In addition, the figures for the z-score in [15] and in assay [17] were 0.95 and 0.652 (inactive), respectively.
